Measured values taken from PubChem BioAssay (NCI).
Values joined by “and” are separate entries in the source; they are usually repeats but may differ in a detail not shown here. Equal values may be shown once. About 79,000 compounds went through this panel and 15% of them were active in at least one assay; those are over-represented in the sample as a whole. Unmarked numbers belong to inactive results. Active and inactive are the calls of the source. Rule as the data show it: active = growth inhibition above about 70%; inactive = the rest. Starred links: 1 amine or outer side, 2 acyl side, 3 side chain; linkers in the order of their positions; H or OH if unused. Positions of bridges follow the written chain, without caps; N, C: chain ends. Non-standard residues stand in square brackets, D forms with d. Residues, ends and D or L forms follow the SMILES beside them. Chains are numbered I, II in the order given. Actinocin(9to1) = Cc1c2oc3c(C)ccc(C(=O)[*:1])c3nc-2c(C(=O)[*:2])c(N)c1=O; aThr = C[C@H](O)[C@H](N)C(=O)O; NMeV = CN[C@H](C(=O)O)C(C)C; Sar = CNCC(=O)O

Assay: NCI Yeast Anticancer Drug Screen. Data for the bub3 strain (AID 167)
Conditions: S. cerevisiae bub3 mutant strain, stronger effect = higher value
Description: Growth inhibition of yeast strains with defined genetic alterations is measured as a screen for potential anti-cancer activity. Selected strains with alterations in DNA damage repair or cell cycle control were exposed to compounds and growth inhibition was measured relative to vehicle treated controls. The strain used in this assay is bub3

[1] = at 5.0 µM (retest, dose inferred, filed as 0.5)
[2] = at 50.0 µM (retest, dose inferred, filed as 5.0)

SMILES | growth inhibition (at 1.2 µM) | growth inhibition (at 3.7 µM) | growth inhibition [1] | growth inhibition (at 11.0 µM) | growth inhibition (at 33.0 µM) | growth inhibition [2] | growth inhibition (at 50.0 µM) | growth inhibition (at 100.0 µM)
CN(C)c1ccc(C(c2ccc(Cl)cc2)c2ccc(N(C)C)cc2)cc1 | 80% (active) | 98% (active) | 93% (active) and 99% (active) | 97% (active) | 93% (active) | 91% (active) and 99% (active) | 94.4% (active) and 91.3% (active) | 80% (active)
CCOc1ccccc1N1C(=O)CC(Sc2ccccc2N)C1=O (stereo not given) | -4% | 1% | 30% | -10% | -23% | 38% | 11.4% | -38%
COc1cc(C(C)(C)C)cc(OC)c1C(O)(c1c(OC)cc(C(C)(C)C)cc1OC)c1c(OC)cc(C(C)(C)C)cc1OC | -25% | 44% | 76% (active) | 92% (active) | 94% (active) | 96% (active) | 75.8% (active) | 85% (active)
Cc1c2oc3c(C)ccc(C(=O)N[C@@H]4C(=O)N[C@H](C(C)C)C(=O)N5CCC[C@H]5C(=O)N(C)CC(=O)N(C)[C@@H](C(C)C)C(=O)O[C@H]4C)c3nc-2c(C(=O)N[C@@H]2C(=O)N[C@H](C(C)C)C(=O)N3CCC[C@H]3C(=O)N(C)CC(=O)N(C)[C@@H](C(C)C)C(=O)O[C@H]2C)c(N)c1=O (I: [aThr][dV]P[Sar][NMeV] / II: [aThr][dV]P[Sar][NMeV]; ester I:1-I:C, II:1-II:C; linker I:N-II:N via Actinocin(9to1)) | 3% | 28% | 24% | 90% (active) | 96% (active) | 96% (active) | 92% (active) | 98% (active)
CCCCCCCCCCCCOC1C(COCCN2CCCC2)OC2OC(C)(C)OC21 (stereo not given) | -18% | -16% | 29% | 96% (active) | 98% (active) | 98% (active) | 88.5% (active) | 98% (active)
